The record followed here is PubChem BioAssay (Tox21).

Values joined by “and” are separate entries in the source; they are usually repeats but may differ in a detail not shown here. Equal entries are not always repeated. Inconclusive results are not listed. The source holds several records for some structures; these can differ, active in one and inactive in another. Active and inactive are the calls of the source. Unless noted, calls come from the whole dose curve; as a rule, active = well fitted curve in the direction sought with a large enough effect in the repeat runs; inconclusive = weak or mixed curves; inactive = no such curve, though single readings can be large; an effect the other way counts as inactive or inconclusive.

A short description of assay [1]: qHTS assay to test for compound auto fluorescence at 535 nm (green) in HEK293 cells (AID 720680). (In general: qHTS replaces the single test concentration by a dilution series.)
A short description of assay [2]: qHTS assay to test for compound auto fluorescence at 460 nm (blue) in HEK293 cell free culture (AID 720681). Put shortly:
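Blue fluorescence (Ex 405/Em 460 nm, triamterene-equivalent) was read immediately after pin transfer of compound or DMSO into medium (DMEM, 10% FBS) without cells.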

Assay [3] in a line: qHTS assay to test for compound auto fluorescence at 535 nm (green) in HEK293 cell free culture (AID 720682). Put shortly: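 Compounds were pin-transferred into cell-free DMEM with 10% FBS, and green fluorescence was read at excitation 485 nm and emission 535 nm. Intensities were expressed as fluorescein-equivalent values.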
Assay [4] in a line: qHTS assay to test for compound auto fluorescence at 590 nm (red) in HEK293 cell free culture (AID 720683). A digest of the protocol:
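Red-channel autofluorescence of compounds in culture medium (DMEM, 10% FBS), no cells, measured at 540/590 nm. Rose Bengal sodium is the reference fluorophore for equivalence.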

Assay [5] is described as follows: qHTS assay to test for compound auto fluorescence at 590 nm (red) in HepG2 cell free culture (AID 720684). A digest of the protocol: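 Steps: dispense MEM/10% FBS medium, no cells; pin compound or DMSO vehicle; read red channel, Ex/Em 540/590 nm. Output given as Rose Bengal sodium equivalents.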
A short description of assay [6]: qHTS assay to test for compound auto fluorescence at 460 nm (blue) in HepG2 cell free culture (AID 720685). Put shortly:
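Compound (23 nL) or DMSO pinned into cell-free MEM with 10% FBS; blue fluorescence read at 405/460 nm excitation/emission, expressed as auto-fluorescence equivalency to triamterene.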

A short description of assay [7]: qHTS assay to test for compound auto fluorescence at 535 nm (green) in HepG2 cell free culture (AID 720686).
Assay [8] in a line: qHTS assay to test for compound auto fluorescence at 460 nm (blue) in HepG2 cells (AID 720687). A digest of the protocol: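 Blue-channel autofluorescence (Ex/Em 405/460 nm, triamterene-equivalent) was measured after 1 hr compound exposure at 37 C, 5% CO2. Cells were HepG2, plated overnight at 37 C in MEM plus 10% FBS.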
Assay [9] has as its target Glucocorticoid receptor (Homo sapiens) (UniProt P04150). Put plainly: qHTS assay to identify small molecule agonists of the glucocorticoid receptor (GR) signaling pathway (AID 720691; active = well fitted activation curve with a large enough effect in the signal ratio in the repeat runs, not every such curve was filed as active; the % refers to the signal ratio). Put shortly: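 Agonist mode in a HeLa line carrying a GRE-controlled beta-lactamase reporter. Compounds act for 18 h at 37 C before a 2 h room-temperature FRET substrate step and fluorescence reading.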

Assay [10] is described as follows: qHTS assay to identify small molecule antagonists of the glucocorticoid receptor (GR) signaling pathway - cell viability counter screen (AID 720693). Note: nearly all actives have a fitted effect of over 55% in size.
Assay [11] in a line: qHTS assay for identifying genotoxic compounds that show differential cytotoxicity against isogenic chicken DT40 cell lines with known DNA damage response pathways - wild type cell line (AID 743012). Note: nearly all actives have a fitted effect of over 60% in size. A digest of the protocol: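 Cells (DT40 wild type, 300/well) are treated with DMSO-dissolved compounds after a ~0.5 h pre-incubation and kept 40 h at 37 C/5% CO2. Viability is then measured by CellTiter-Glo luminescence following 30 min at room temperature.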

A short description of assay [12]: qHTS assay for identifying genotoxic compounds that show differential cytotoxicity against isogenic chicken DT40 cell lines with known DNA damage response pathways - Rev3 mutant cell line (AID 743014). Note: nearly all actives have a fitted effect of over 55% in size.
Assay [13] can be described thus: qHTS assay for identifying genotoxic compounds that show differential cytotoxicity against isogenic chicken DT40 cell lines with known DNA damage response pathways - Rad54/Ku70 mutant cell line (AID 743015). Note: nearly all actives have a fitted effect of over 60% in size. Note: potency is the fitted concentration of half-maximal effect.
Assay [14] can be described thus: qHTS assay to identify small molecule antagonists of the androgen receptor (AR) signaling pathway - cell viability counter screen (AID 743033; note: nearly all actives have a fitted effect of over 45% in size).
In assay [15] the target is Androgen receptor (Homo sapiens) (UniProt P10275). Put plainly: qHTS assay to identify small molecule antagonists of the androgen receptor (AR) signaling pathway (AID 743035; active = well fitted inhibition curve with a large enough effect in the signal ratio in the repeat runs, not every such curve was filed as active; the % refers to the signal ratio). Put shortly: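 Antagonism is scored as loss of R1881-driven beta-lactamase reporter expression in HEK293 cells carrying the reporter under a UAS element, after 16 h co-treatment at 37C and a 2 h room-temperature FRET substrate read.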

Assay [16] has the same target. Put plainly: qHTS assay to identify small molecule agonists of the androgen receptor (AR) signaling pathway (AID 743036; active = well fitted activation curve with a large enough effect in the signal ratio in the repeat runs, with a control signal flat, not every such curve was filed as active; the % refers to the signal ratio). A digest of the protocol: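 Activation was read as beta-lactamase FRET signal from LiveBLAzer B/G substrate, added for 2 h at room temperature. Before that, GeneBLAzer AR-UAS-bla GripTite (HEK293) cells had 16 h compound exposure at 37C.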
Assay [17] shares this target. Put plainly: qHTS assay to identify small molecule agonists of the androgen receptor (AR) signaling pathway using the MDA cell line (AID 743040; note: nearly all actives have a fitted effect of over 20% in size). A digest of the protocol:
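Cells plated, 5 h at 37C/0% CO2; compound or DMSO pinned; 16 h at 37C; ONE-Glo added; luminescence measured after 30 min at room temperature. Reporter line: MDA-kb2 with MMTV-luciferase responsive to AR and GR.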

The nature of assay [18]: qHTS assay to identify small molecule antagonists of the androgen receptor (AR) signaling pathway using the MDA cell line - cell viability counter screen (AID 743041; note: nearly all actives have a fitted effect of over 45% in size). Put shortly:
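Cells were plated at 3,000 per well and left 5 h. Compounds in DMSO were then pinned in, followed by R1881. After 16 h at 37C, CellTiter-Fluor fluorescence gave viability.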

Assay [19] addresses Androgen receptor (Homo sapiens) (UniProt P10275). Put plainly: qHTS assay to identify small molecule antagonists of the androgen receptor (AR) signaling pathway using the MDA cell line (AID 743042; note: nearly all actives have a fitted effect of over 55% in size). Put shortly: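 Antagonist mode: compounds plus R1881 agonist added to MDA-kb2 AR-luc cells, incubated 16 h at 37C. Luciferase reporter luminescence quantified, with multiplexed CellTiter-Fluor readout for cell viability.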

Assay [20] addresses Glucocorticoid receptor (Homo sapiens) (UniProt P04150). Put plainly: qHTS assay to identify small molecule antagonists of the glucocorticoid receptor (GR) signaling pathway (AID 720692; active = well fitted inhibition curve with a large enough effect in the signal ratio in the repeat runs, not every such curve was filed as active; the % refers to the signal ratio). A digest of the protocol: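 Cells plated, rested 4 h at 37 C/5% CO2; compounds in DMSO pin-transferred; dexamethasone added to 5 nM final; 18 h at 37 C; B/G FRET substrate added, 2 h room temperature; fluorescence measured.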

Chain of Glucocorticoid receptor (Homo sapiens) (P04150 whole entry, looked up): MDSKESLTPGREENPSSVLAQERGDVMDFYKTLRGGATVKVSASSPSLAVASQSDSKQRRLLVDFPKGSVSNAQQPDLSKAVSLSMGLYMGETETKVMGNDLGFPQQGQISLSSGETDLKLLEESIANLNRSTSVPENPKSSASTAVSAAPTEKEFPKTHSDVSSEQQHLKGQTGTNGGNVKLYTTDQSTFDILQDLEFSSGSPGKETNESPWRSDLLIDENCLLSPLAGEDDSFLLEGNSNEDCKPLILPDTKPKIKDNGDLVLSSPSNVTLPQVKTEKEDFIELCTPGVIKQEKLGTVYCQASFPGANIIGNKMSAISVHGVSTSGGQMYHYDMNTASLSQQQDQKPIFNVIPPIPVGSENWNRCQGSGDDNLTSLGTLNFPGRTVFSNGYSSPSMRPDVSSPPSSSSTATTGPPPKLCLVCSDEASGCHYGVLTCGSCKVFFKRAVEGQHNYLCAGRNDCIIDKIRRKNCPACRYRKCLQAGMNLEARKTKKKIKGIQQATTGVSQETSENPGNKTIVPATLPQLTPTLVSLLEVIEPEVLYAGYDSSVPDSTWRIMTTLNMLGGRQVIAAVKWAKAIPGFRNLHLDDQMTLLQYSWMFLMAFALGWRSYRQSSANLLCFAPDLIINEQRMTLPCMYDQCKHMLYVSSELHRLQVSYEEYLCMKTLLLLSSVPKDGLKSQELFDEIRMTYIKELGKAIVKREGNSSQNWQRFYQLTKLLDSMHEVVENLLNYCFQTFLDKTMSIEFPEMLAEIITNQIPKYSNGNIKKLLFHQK
Chain of Androgen receptor (Homo sapiens) (P10275 whole entry, looked up): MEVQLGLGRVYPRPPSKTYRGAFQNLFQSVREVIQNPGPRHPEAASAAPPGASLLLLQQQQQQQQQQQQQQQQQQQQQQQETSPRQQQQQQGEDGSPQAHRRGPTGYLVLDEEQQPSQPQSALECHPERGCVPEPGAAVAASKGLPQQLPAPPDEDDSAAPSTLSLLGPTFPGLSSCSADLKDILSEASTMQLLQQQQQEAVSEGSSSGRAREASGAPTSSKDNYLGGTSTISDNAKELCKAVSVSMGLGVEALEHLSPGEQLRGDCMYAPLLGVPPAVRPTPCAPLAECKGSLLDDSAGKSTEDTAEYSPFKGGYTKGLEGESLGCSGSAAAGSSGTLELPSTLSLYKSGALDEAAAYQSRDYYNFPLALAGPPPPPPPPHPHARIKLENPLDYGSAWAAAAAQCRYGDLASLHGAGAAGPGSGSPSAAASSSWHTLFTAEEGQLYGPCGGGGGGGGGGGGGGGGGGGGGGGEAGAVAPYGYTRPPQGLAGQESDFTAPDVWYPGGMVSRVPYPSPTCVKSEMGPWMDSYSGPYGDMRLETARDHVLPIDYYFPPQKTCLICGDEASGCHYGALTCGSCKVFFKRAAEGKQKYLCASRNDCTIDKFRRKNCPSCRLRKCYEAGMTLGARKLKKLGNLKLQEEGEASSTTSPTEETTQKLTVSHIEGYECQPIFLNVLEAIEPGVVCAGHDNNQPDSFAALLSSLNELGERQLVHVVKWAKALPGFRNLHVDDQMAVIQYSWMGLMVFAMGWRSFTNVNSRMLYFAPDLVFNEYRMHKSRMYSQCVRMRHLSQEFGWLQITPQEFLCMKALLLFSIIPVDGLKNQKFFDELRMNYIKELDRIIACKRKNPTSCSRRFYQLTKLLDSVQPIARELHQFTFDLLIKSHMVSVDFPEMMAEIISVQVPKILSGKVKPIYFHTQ

Take `CC(=O)OCc1ccccc1`: the outcome in assay [1], in assay [2], in assay [3], in assay [4], in [5] and in assay [6] was inactive. Further, the call in assay [7], in [8], in assay [9], in assay [10], in assay [14] and in [15] was inactive. The outcome in assay [19] was inactive. Further, the Potency result in [11], in assay [12], in [13], in [16], in assay [17] and in [18] was “inactive” throughout.

As for `CC(C)=CCl`, the compound was called inactive in [1], in [2], in [3], in assay [4], in [5] and in assay [6]. Also, the compound was classed as inactive in assay [7], in assay [8], in [9], in [10] and in assay [14]. In addition, the Potency result in assay [20], in [11], in assay [13] and in assay [18] was “inactive” each time.

For the compound `CCCOC(=O)c1ccccc1`, the compound was called inactive in assay [1], in assay [2], in assay [3], in assay [4], in [5] and in assay [6]. In addition, the outcome in [7], in assay [8], in [9], in assay [10] and in [14] was inactive. For the same compound, the Potency result in assay [20], in assay [11], in [13] and in assay [18] was “inactive” in each case.

Take `c1ccc(Oc2ccccc2)cc1`: the result in assay [1], in assay [2], in assay [3], in assay [4], in assay [5] and in [6] was inactive. The outcome in assay [7], in assay [8], in assay [9], in assay [10] and in [14] was inactive. Besides, the Potency entry in assay [20], in assay [11], in assay [13] and in [18] was “inactive” each time.

`COc1ccc([N+](=O)[O-])cc1N`: the compound was classed as inactive in [1], in assay [2], in assay [3], in assay [4], in assay [5] and in assay [6]. The compound was classed as inactive in assay [7], in assay [8], in [9], in assay [10] and in [14]. The Potency entry in assay [20], in assay [11], in [12] and in assay [18] was “inactive” in each case. The Potency entry in [13] was “inactive and 54.5 µM (active)”.

Take `COc1ccc(C)cc1N`: the compound was classed as inactive in assay [1], in [2], in assay [3], in assay [4], in [5] and in assay [6]. Also, the result in assay [7], in [8], in assay [9], in [10], in assay [14] and in assay [15] was inactive. Further, the result in assay [19] was inactive. For the same compound, the Potency entry in [20], in assay [11], in [12], in assay [13], in assay [16] and in [17] was “inactive” throughout. Also, the Potency entry in assay [18] is “inactive”.

Turning to `CN/C(=C\[N+](=O)[O-])NCCSCc1csc(CN(C)C)n1`, the compound was called inactive in [1], in [2], in [3], in assay [4], in assay [5] and in assay [6]. In addition, the outcome in [7], in assay [8], in [9], in assay [10], in [14] and in assay [15] was inactive. Besides, the outcome in assay [19] was inactive. The Potency result in [20], in assay [11], in [12], in assay [13], in assay [16] and in assay [17] was “inactive” each time. In [18], the Potency result was “inactive”.

Regarding `CCCCCCCCCCCC(=O)OC`, the compound was called inactive in assay [1], in assay [2], in [3], in assay [4], in assay [5] and in assay [6]. Also, the compound was called inactive in assay [7], in assay [8], in assay [9], in [10] and in assay [14]. For the same compound, the Potency result in [20], in [11], in [12], in [13] and in [18] was “inactive” each time.
